Assay outcomes from PubChem.
Shiga toxin inh – Shiga toxin inhibition. Vero cells, Shiga toxin protein synthesis inhibition reporter. inhibition, % at 38.7 µM. actives 9.2% (n = 290,000). AID 2315; in the data active means inhibition mostly above about 28%, no sharp cut-off; inactive means mostly below about 43%
Pf growth 48h – inhibits P. falciparum growth in the first generation, 48 h; P. falciparum luciferase growth in erythrocytes, 48 h; Potency, µM (series often up to 28.7 µM), usual class: inhibitors; actives 5.9% (n = 310,000)
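Luciferase-expressing P. falciparum in infected erythrocytes (2% hematocrit, 0.1% parasitemia final) in RPMI 1640/0.5% Albumax were exposed to compound for 48 hours at 37 C, 5% CO2; growth read as luminescence.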
Pf growth 96h – P. falciparum growth inhibition at 96 hour, primary screen for plastid delayed-death inhibitors. P. falciparum luciferase reporter growth, 96 h. AID 504834. actives 6.9% (n = 320,000). Potency, µM (series often up to 28.7 µM), usual class: inhibitors
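P. falciparum expressing integrated firefly luciferase, in erythrocytes at 2% hematocrit, 0.05% parasitemia, incubated with compounds 96 h at 37 C, 5% CO2. Growth inhibition read as loss of luminescence; two-generation exposure targets delayed-death apicoplast inhibitors.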
Cycloheximide cs – affects cycloheximide protein synthesis inhibition readout, counter-screen; cell reporter, cycloheximide protein synthesis inhibition counterscreen; max response, %; actives 12% (n = 300,000); in the data active means max response mostly above about 13%, no sharp cut-off; inactive means mostly below about 14%; further: read at 38.3 µM for the half of the compounds with a filed dose
AMA1-RON2 inh – AMA1-RON2 (P. falciparum) interaction inhibition; actives 0.2% (n = 360,000); AlphaScreen AMA1-biotinylated RON2 peptide binding; Potency, µM (highest dose often 58.2 µM), most hits filed as inhibitors; further: nearly all actives have a fitted effect of over 45% in size
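AMA1 (3D7) with his tag at 25 nM final met compounds first, then biotinylated RON2 peptide at 25 nM; detection used donor plus acceptor beads, 10 µg/mL apiece, read by AlphaScreen after 30 min at room temperature.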
HCV inhibitor – inhibitors of hepatitis C virus infection | Huh7.5.1 HCVcc-Cre infection, luciferase reporter, 44 h | Potency, µM (titrated, usually from 41.8 µM), hits mostly inhibitors | actives 3.4% (n = 340,000) | AID 651820
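Cells seeded at 1,000/well and cultured 4 h, then compounds added followed by HCVcc-Cre virus (~0.5 moi). After 44 h further culture, luciferase substrate was added, plates held 15 min at room temperature, and luminescence read for 15 sec.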
Hits are given with their value; - = inactive; ? = inconclusive; . = no result given; [ ] = remark or other dose. Rows were chosen to be rich in hits. Some 21% of all compounds tested hit in one or more screens of this group. Unless noted, the call rests on the fitted dose curve; in most records, active means well fitted curve in the direction sought with a large enough effect; inconclusive means small, poorly fitted or top-dose-only effect, or another doubt; inactive means no such curve, though single readings can be large; an effect the other way counts as inactive or inconclusive.

SMILES	Shiga toxin inh	Pf growth 48h	Pf growth 96h	Cycloheximide cs	AMA1-RON2 inh	HCV inhibitor
COc1ccc(CN(C)C(=O)[C@H](Cc2ccccc2)NC(=O)c2ccco2)c(OC)c1	.	?	?	.	-	-
C=CCn1cc(C(=O)OC)c(=O)c2cc(S(=O)(=O)N3CCCCCC3)ccc21	-	?	-	-	-	-
CCOc1ccc(Oc2ccc(NC(=O)CSc3nncn3C)cc2)cc1	.	-	-	.	-	?
O=C(Nc1cccc(O)c1)c1ccc(NC(=O)C2CCCO2)cc1 (stereo unspecified)	110	-	-	47	-	-
Cc1cc(C)cc(NC(=O)CN2C(=O)NC(Cc3c[nH]c4ccccc34)C2=O)c1 (stereo unspecified)	.	.	.	.	-	-
CCCn1c(SCC(=O)N2CCN(C(C)=O)CC2)nc2sc3c(c2c1=O)CCC3	-	?	13µM	-	-	-
Cc1ccc2nc(NC(=O)COC(=O)c3ccc(Br)o3)sc2c1	133	-	1.2µM	23	-	-
CCNC(=O)C1CCCN(C(=O)c2cccc(OC(F)(F)F)c2)CC1 (stereo unspecified)	.	.	.	.	-	.
CCOc1ccc2c(c1)ncn2Cc1ccccc1	108.3	-	-	23.7	-	-
CNS(=O)(=O)c1cccc(C(=O)OCC(=O)c2c(N)n(Cc3ccccc3)c(=O)n(C)c2=O)c1	.	.	.	.	-[11.6 µM]	?
CSc1ncc(C(=O)Nc2ccccc2)cn1	-	-	-	-	-	-
COc1ccc(OC)c(S(=O)(=O)N2CCN(c3ccc(F)cc3)CC2)c1	-	-	-	-	-	-
Fc1ccc(CSc2nc3ccccc3[nH]2)c2ccccc12	-	.	?	-	-	-
COc1ccc(NC(=O)N(C)C[C@H]2Oc3c(NC(=O)Nc4ccc(C(F)(F)F)cc4)cccc3C(=O)N([C@H](C)CO)C[C@@H]2C)cc1	.	.	.	.	-	6.3µM
O=C1Nc2cc(C(=O)NCCCN3CCCC3)ccc2S/C1=C/c1ccccc1F	-	?	13µM	-	-	?
COc1ccc(C(=O)Nc2ccccc2C(=O)N/N=C/c2ccco2)cc1	54.7	-	-	41.3	-	-
O=C(Nc1nc(N2C(=O)c3ccccc3C2=O)n(-c2ccccc2)n1)c1ccc(F)cc1	-	-	-	-	-	-
CCC1CCCCN1C(=O)CSc1nnc(-c2cccc(Cl)c2)o1 (stereo unspecified)	98.2	-	-	28.5	-	-
Cc1ccc(CN2C(=O)CCC2(C)c2nnnn2Cc2ccccc2)cc1 (stereo unspecified)	.	.	.	.	-	.
CCOC(=O)N1CCN(C(=O)COc2ccccc2Cl)CC1	-	-	-	-	-	-
COc1cccc(/C=N/N2CCN(C)CC2)c1	-	-	-	29	-	-
COCCN(C(=O)Nc1ccccc1)C(C)c1cccnc1 (stereo unspecified)	-	.	5.22µM	-	-	-
CCOC(=O)[C@]12CCC=C1N(CCC1=CCCCC1)C(=O)[C@H](CC(=O)N1CCCC1)C2	.	.	.	.	-	.
O=C(NCc1ccco1)/C(=C/c1ccc(C(F)(F)F)cc1)c1nc2ccccc2[nH]1	11.9	-	?	59.3	-	?
CCOC(=O)c1cc2c(=O)n3ccccc3nc2n(Cc2ccco2)c1=NC(=O)c1ccc(Br)cc1	-	.	.	-	.	.
SMILES	Shiga toxin inh	Pf growth 48h	Pf growth 96h	Cycloheximide cs	AMA1-RON2 inh	HCV inhibitor
Cc1cccc(NC(=O)NNC(=O)CCc2ccccc2)c1	-	-	?	-	-	-
O=C(NCc1ccc(Cl)cc1)c1ccc2c(=O)n(CC3CCCO3)c(=S)[nH]c2c1 (stereo unspecified)	-	-	12µM	-	-	?
O=C(NCC1CCCO1)C(=O)N/N=C/c1c(F)cccc1Cl (stereo unspecified)	-	-	?	-	-	-
Cc1ccc(NC(=O)C2CCCN(C(=O)Nc3ccc(F)cc3)C2)cc1 (stereo unspecified)	-	-	-	-	-	-
COc1cccc(C(=O)Nc2cccnc2)c1	-	-	.	48	-	-
COCCn1c(SCC(=O)Nc2ncc(C)s2)nc2sc3c(c2c1=O)CCC3	-	?	-	25	.	2.2µM
CN1CCN(c2cnn(-c3ccccc3)c(=O)c2Br)CC1	53	-[5.75 µM]	?	29	-	-
O=C(NC1CCCC1)C(c1ccncc1)N(Cc1ccccc1)C(=O)Cc1cccs1 (stereo unspecified)	-	?	?	-	-	-
CN(Cc1ccccc1)C(=O)c1[nH]cnc1C(=O)Nc1cccc(Cl)c1	.	-	?	.	-	-
O=C(NCCCNC(=O)c1cccs1)c1cccs1	-	-	-	-	-	-
Cc1cc(NC(=O)CCl)no1	-	2.9µM	-	-	-	?
CCCCn1c(N)c(N(C)C(=O)c2cc3c(s2)CCCCC3)c(=O)[nH]c1=O	.	?	-	.	-	-
C/C(=N\n1nnnc1Nc1ccccc1)c1ccc(N)cc1	-	-	-	26	.	.
